Laboratory results as given in PubChem BioAssay AID504340 (NMMLSC, 2011).
Active and inactive are the calls of the source.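 Rule for the calls: active = GFP response above 150% of the DMSO control; inconclusive = Under 70 cell events counted for a yeast strain; inactive = the rest.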

Test: yeast TOR pathway CIT2-GFP reporter retest – flow cytometry, third cherry pick, single plex, confirmation (AID 504340);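 note: median GFP fluorescence over all cells with no mother versus daughter split; sample signal as a ratio to the plate DMSO mean so 100% equals DMSO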
Conditions: S. cerevisiae CIT2-GFP strain, 3 h, at 10 µM, stronger effect = higher value

Row | Structure (SMILES) | GFP response vs DMSO
1 | CC1=CN2C(=N)/C(=C/c3ccc([N+](=O)[O-])o3)C(=O)N=C2S1 | 1030% (active)
2 | O=C(O)CCS(=O)(=O)c1nc(-c2cccs2)cc(C(F)(F)F)n1 | 106% (inactive)
3 | OCc1ccc(O)c2ncccc12 | 91.2% (inactive)
4 | CCCC(=O)Nn1cnc2c(c1=O)C1(CCCCC1)Cc1ccccc1-2 | 94.5% (inactive)
5 | COc1ccc(OC)c2c(C)cc(C)nc12 | 99.3% (inactive)
6 | COc1ccccc1-c1cc(C(F)(F)F)nc(S(C)(=O)=O)n1 | 106% (inactive)
7 | C/C(=N\NC(=O)c1ccccc1)c1ccccc1F | 104% (inactive)
8 | CC1=NNC(=O)/C1=C\c1cn(-c2ccccc2)nc1-c1ccc(F)cc1 | 124% (inactive)
9 | Cc1ccc(Nc2cc(=O)[nH]c(=O)[nH]2)cc1Cl | 99.3% (inactive)
10 | Nc1[nH]c(=O)nc(Nc2ccccc2)c1N=O | 92.8% (inactive)
11 | COc1cccc(N/C(C)=C/C(=O)c2ccc(Br)cc2)c1 | 104% (inactive)
12 | CN1CCN(C(=O)c2cc(COc3ccc(F)cc3Cl)on2)CC1c1ccccc1 (configuration not stated) | 106% (inactive)
13 | Cc1cc(C)c2ccc(N)nc2c1O | 99.3% (inactive)
14 | CC(=O)Nc1ccc(-c2nc3cc(Cl)ccc3o2)cc1 | 91.2% (inactive)
15 | CCC(C)Nc1nc(N)c([N+](=O)[O-])c(Nc2cc(OC)ccc2OC)n1 (configuration not stated) | 101% (inactive)
16 | C=CCNc1nc(N)c([N+](=O)[O-])c(Nc2cccc(Cl)c2)n1 | 114% (inactive)
17 | Cc1cccc(N/C=C/C(=O)c2ccc(Cl)cc2)c1 | 97.7% (inactive)
